This note sets out measurements from the supplement of paper PMC12350171.

Values without a mark were called inactive.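 The calls were made as follows: active = AUC significantly below DMSO controls by Student t-fit with adjusted P under 0.01; inactive = not significantly reduced.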

For the assay, the system named is Haemophilus parainfluenzae. As to the kind of experiment: growth AUC normalised to DMSO control (fraction of control); higher = less growth inhibition, active = hit call of the paper. The following applies: 20 µM. Put shortly:
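After two anaerobic passages, pathogens were added at a starting OD578 of 0.01 to pre-reduced mGAM plates holding compound at 20 μM with 1% DMSO; hemin and NAD were supplemented for Haemophilus parainfluenzae. Sealed with breathable membranes, plates were read at OD578 hourly for 24 h, in three biological replicates. The trapezoidal rule, applied up to the exponential-to-stationary transition, gave the growth-curve AUC, which was normalised to DMSO controls on the same plate.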
With `C[N+](C)(CCOc1ccccc1)Cc1ccccc1.O=C([O-])c1cc2ccccc2cc1O` [Bephenium hydroxynaphthoate], the “growth AUC normalised to DMSO control” value is 1.04.

For the compound `Cc1cc(C(=O)NNCc2ccccc2)no1` [Isocarboxazid], the “growth AUC normalised to DMSO control” value is 1.06.

For `CCCCN(CCCC)CCCOC(=O)c1ccc(N)cc1` [Butacaine], the “growth AUC normalised to DMSO control” value was 0.998.

As for `CCCCC[C@H](O)/C=C/[C@H]1[C@H](O)CC(=O)[C@@H]1CCCCCCC(=O)O` [Alprostadil], the “growth AUC normalised to DMSO control” value was 0.903.
